The list is not random: actives were taken first. Their share in the collection is about 6.2%.
HT1080NT lethal: kills 2HG-producing HT-1080-NT fibrosarcoma cells; HT-1080-NT fibrosarcoma viability, CellTiter-Glo ATP luminescence, 48 h; Potency, µM (titrated, usually from 46.1 µM), without a hit: at the top dose activity, negative = less viability, usual class: cytotoxic; actives 1.6% (n = 360,000);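 note: NT is the 2HG producing partner of a matched IDH1 knockdown line; 0% = DMSO-treated cells and -100% = media-only wells without cells; nearly all actives have a fitted effect of over 55% in size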
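Fibrosarcoma NT cells, 750 per well in 5% FBS RPMI, were exposed to compound for 48 hours. Viability: CellTiter-Glo luminescence.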
ATXN viability: viability counter-screen for ATXN expression inhibitors; Potency, µM (top dose mostly 56.7 µM), most hits filed as cytotoxic; actives 0.49% (n = 400,000); AID 651635; S2 cells (HEK-293 line with an ATXN2-luciferase reporter) viability, CellTiter-Fluor protease fluorescence, 24 h; note: nearly all actives have a fitted effect of over 40% in size
ATXN2 expr inh: ATXN2 expression inhibition; HEK-293 ATXN2-luciferase reporter, luminescence, 24 h; Potency, µM (series often up to 57 µM), for inactives: at the top dose activity change, negative = inhibition, most hits filed as inhibitors; actives 0.72% (n = 360,000); AID 1745845; note: % is set by controls: 0 for no effect and ±100 for the full control effect; nearly all actives have a fitted effect of over 55% in size
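ATXN2-luciferase reporter cells (luciferase flanked by upstream and downstream ATXN2 gene portions) were treated 24 h at 37 °C with compounds at up to 57 uM. SteadyGlo luminescence gave expression; GF-AFC fluorescence gave viability.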
HT1080 IDH1KD tx: toxicity to HT-1080 IDH1 knockdown cells (counter line); AID 686971; HT-1080 IDH1 knockdown viability, ATP luminescence, 48 h; actives 2% (n = 360,000); Potency, µM (top dose mostly 46.1 µM), for inactives: at the top dose activity, negative = toxicity, most hits filed as cytotoxic;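 note: 0% = DMSO wells and -100% = cell-free medium wells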
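After a 2 h attachment period, IDH1KD HT-1080 cells took pin-transferred compound for 48 h at 37 °C; ATP-based luminescence after 10 min room-temperature reagent incubation reported viability.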
KB-V1 cytotox: kills drug-selected multidrug resistant KB-V1 cells | KB-V1 MDR cells viability, CellTiter-Glo, 72 h | Potency, µM (highest dose often 46.1 µM), most hits filed as cytotoxic | actives 3.4% (n = 400,000) | AID 1347076; note: % is set by controls: 0 for no effect and ±100 for the full control effect; nearly all actives have a fitted effect of over 60% in size
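Drug-selected KB-V1 cells, grown in DMEM lacking phenol red with 10% FBS, receive compound titrations; after three days at 37 degrees C, surviving cell ATP is quantified by CellTiter-Glo luminescence and responses normalized and curve-fitted.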
KB-3-1 cytotox: KB-3-1 parental cell cytotoxicity; KB-3-1 viability, CellTiter-Glo ATP luminescence, 72 h; Potency, µM (doses to about 46.1 µM), most hits filed as cytotoxic; actives 1.4% (n = 400,000); AID 1347075; note: % is set by controls: 0 for no effect and ±100 for the full control effect; nearly all actives have a fitted effect of over 60% in size
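Viability of parental KB-3-1 cells, measured by CellTiter-Glo luminescence, followed a 72 h incubation at 37 °C with pinned compounds in phenol-red-free DMEM containing 10% FBS.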
The depositor's hits bear a star; i = inactive; ? = inconclusive; nt = not tested or not shown; ! = not active in a repeat; [ ] = another dose, or the depositor's remark. Calls come from the whole dose curve; as a rule, active = well fitted curve in the direction sought with a large enough effect; inconclusive = small, poorly fitted or top-dose-only effect, or another doubt; inactive = no such curve, though single readings can be large; an effect the other way counts as inactive or inconclusive. Potency is the fitted concentration of half-maximal effect.

SMILES	HT1080NT lethal	ATXN viability	ATXN2 expr inh	HT1080 IDH1KD tx	KB-V1 cytotox	KB-3-1 cytotox
Cc1ccc(C)c(NC(=O)N2CCC(N3CCN(Cc4ccc(F)cc4)C(=O)C3=O)CC2)c1	nt	i	1%	nt	i	i
O=C(Cn1nc(-c2ccccc2F)ccc1=O)Nc1ccc(S(=O)(=O)N2CCCCCC2)cc1	1%	i	-23%	-10%	13µM*	i
Cc1cnc(SCC2CCCO2)nc1C1CCCN(Cc2nc(-c3ccccc3)cs2)C1 (stereo not given)	nt	i	nt	nt	nt	nt
Cc1cc(OC(C)C)nc(NCc2ccccc2)n1	?	?	-19%	?	i	12µM*
COc1ccc2oc(-c3ccc(NC(=O)c4ccc(Cl)cc4Cl)cc3)nc2c1	nt	i	0%	nt	i	i
NC(=S)NN=C1CCCCCCCC1	-2%	?	-30%	-1%	i	18µM*
COC(=O)c1scc(-c2ccc(C)cc2)c1S(=O)(=O)Nc1cccc(C(F)(F)F)c1	nt	i	-5%	nt	i	i
CCCCc1nc2ccccc2n2c(-c3ccc(C)cc3)c3c(=O)n(C)c(=O)n(C)c3c12	nt	i	-5%	nt	i	i
COc1ccccc1CN1CCOc2ccc(C(C)(O)COc3ccccc3)cc2C1 (stereo not given)	nt	i	nt	nt	nt	nt
CCCCOc1ccc(CNC(=S)N/N=C/c2ccc(OC)c(OC)c2)cc1	0%	i	1%	0%	18µM*	?
Cc1ccc(S(=O)(=O)N2CCN(c3nc(-c4ncco4)nc4ccccc34)CC2)cc1	-9%	nt	nt	-7%	nt	nt
Cc1ccc(CNC(=O)c2ccc(-n3cccc3)cc2)cc1	3%	i	10%	5%	i	i
OC(Cc1ccccc1)c1ncc(-c2ccc3ccccc3c2)[nH]1 (stereo not given)	?	?	-15%	18µM*	i	i
CCc1ccc(C(=O)NNc2ccc(Cl)cc2)cc1	?	i	nt	6.5µM*	i	?
O=C(O)c1ccccc1Nc1cc(Cl)ccc1C(=O)O	nt	i	2%[25.6 µM]	nt	nt	nt
COc1ccc(NC2=C(NCCO)C(=O)c3ccccc3C2=O)cc1	13µM*	i	-5%	8.2µM*	21µM*	?
O=C(Cc1ccccc1F)Nc1ccc(S(=O)(=O)N2CCCCC2)cc1	-17%	i	-6%	-9%	i	i
CCn1c(=O)n(CC)c2cc(S(=O)(=O)N3CCC(c4ccccc4)CC3)ccc21	?	i	-4%	-24%	23µM*	i
CCOCCCN(CCC#N)S(=O)(=O)c1ccc(S(=O)(=O)N2CCCC2)cc1	1%	i	-12%	4%	26µM*	i
O=C(Nc1ccccc1F)NC1CCN(Cc2nnnn2Cc2ccc(F)cc2)CC1	4%	i	-12%	4%	15µM*	i
COc1cccc(C2NC(=O)c3n[nH]c(-c4cccs4)c32)c1 (stereo not given)	nt	i	1%	nt	i	i
Cc1ccc(NC(=O)Cn2c(=O)nc(-c3ccccc3F)c3cc(Cl)ccc32)c(Br)c1	nt	i	-20%	nt	?	16µM*
COc1cc(-c2nn3c(Cc4ccccc4)nnc3s2)cc(OC)c1OC	-22%	i	25%	-19%	i	i
CCCn1cc(S(=O)(=O)c2ccccc2)c(=O)c2cc(F)c(N3CCCC(C)C3)cc21 (stereo not given)	nt	nt	nt	nt	i	i
CCOCCCNC(=O)c1cc(Sc2ccc(F)cc2)nc2ccccc12	-2%	i	1%	-14%	21µM*	i
SMILES	HT1080NT lethal	ATXN viability	ATXN2 expr inh	HT1080 IDH1KD tx	KB-V1 cytotox	KB-3-1 cytotox
CCNc1ccc(Br)cc(C(=O)/C=C/c2c(Cl)cccc2Cl)c1=O	?	?	?	?	i	?
COc1ccc(N=C2S/C(=C\c3ccc(Cl)c([N+](=O)[O-])c3)C(=O)N2CCN(C)C)cc1	?	10µM*	nt	21µM*	i	i
O=C(CSc1ccc(Cl)cc1)Nc1cccc(-c2nc3ccccc3[nH]2)c1	-26%	?	0%	?	i	i
CCOc1ccc(S(=O)(=O)Nc2ccc3c(c2)n(C)c(=O)n3C)cc1	?	i	6%	-24%	15µM*	?
COC(=O)[C@@]12C[C@@H](CC(=O)NCc3ccc(C)o3)C(=O)N(CCc3ccc(OC)c(OC)c3)C1=CCC(C)(C)C2	-22%	nt	nt	-16%	18µM*	?
c1ccc(-n2ncc3c(NCc4ccc5c(c4)OCO5)ncnc32)cc1	?	i	60%	?	21µM*	i
Cc1nn(-c2ccccc2)c(C)c1/C=N/NC(=O)c1cc(-c2ccc(Cl)s2)[nH]n1	0.63µM*	i	-21%	0.89µM*	12µM*	2.9µM*
CCCNc1ccc(-c2nc(-c3ccncc3)no2)cc1[N+](=O)[O-]	nt	i	15%	nt	i	i
COc1ccc(-c2nc3cc(F)ccc3cc2CN(C(=O)c2ccc3c(c2)OCO3)C2CC2)cc1	nt	i	nt	nt	nt	nt
O=C(Cn1c(=O)nc(-c2ccccc2)c2cc(Cl)ccc21)Nc1ccc(F)c(Cl)c1	nt	i	8%	nt	i	i
CCC(C)Sc1cccc(-c2nc3cc(C)ccn3c2NC2CCCCC2)c1 (stereo not given)	12µM*	?	?	18µM*	16µM*!	?
CCOC(=O)C1=C(CN2CCC(C(=O)OCC)CC2)NC(=O)NC1c1ccc(Cl)cc1 (stereo not given)	nt	i	-1%	nt	i	i
CC(NC(=O)/C(C#N)=C/c1ccc([N+](=O)[O-])o1)c1ccccc1 (stereo not given)	-23%	?	?	6.5µM*	i	?
CCc1ccc2nc(N(CCCN(C)C)C(=O)c3ccc(S(=O)(=O)N4CCCc5ccccc54)cc3)sc2c1	?	?	?	?	9.2µM*	?
COC(=O)CCSc1cc(NCCOC(C)=O)c([N+](=O)[O-])c2nonc12	21µM*	i	4%	?	i	i
COc1cc2c(NC3CCN(C)CC3)nc(N3CCCN(C)CC3)nc2cc1OCCN(C)CCN(C)C	nt	nt	nt	nt	i	i
Cc1ccc(Cl)cc1N1CCN(C(=O)c2cn(C)c3ccc(S(=O)(=O)N4CCCCC4)cc3c2=O)CC1	nt	i	1%	nt	i	i
CCN(CC)c1ccc(C2=NNC(=O)CC2C)cc1[N+](=O)[O-] (stereo not given)	8%[9.24 µM]	i	12%	?	?	0.21µM*
Cc1cc(NCC2CCCCC2)nc2ccccc12	?	i	-13%	7.3µM*	9.2µM*	i
O=C(NNc1c(Cl)cccc1Cl)c1sc2ccccc2c1Cl	-25%	nt	nt	?	nt	nt
COC(=O)c1ccc(NC(=O)CCNS(=O)(=O)c2cccc3nsnc23)cc1	nt	i	6%	nt	i	i
